Activity calls are given as the source filed them. Unless noted, the call rests on the fitted dose curve; in most records, active means well fitted curve in the direction sought with a large enough effect in the repeat runs; inconclusive means weak or mixed curves; inactive means no such curve, though single readings can be large; an effect the other way counts as inactive or inconclusive.

Test [1] in a line: qHTS assay for identifying genotoxic compounds that show differential cytotoxicity against isogenic chicken DT40 cell lines with known DNA damage response pathways - Rev3 mutant cell line (AID 743014). Further: nearly all actives have a fitted effect of over 55% in size. Further: potency means the concentration at half of the fitted maximal effect.
A short description of test [2]: qHTS assay to identify small molecule antagonists of the androgen receptor (AR) signaling pathway - cell viability counter screen (AID 743033; further: nearly all actives have a fitted effect of over 45% in size; further: potency means the concentration at half of the fitted maximal effect).
The nature of test [3]: qHTS assay to identify small molecule antagonists of the androgen receptor (AR) signaling pathway using the MDA cell line - cell viability counter screen (AID 743041; further: nearly all actives have a fitted effect of over 45% in size; further: potency means the concentration at half of the fitted maximal effect). The method, boiled down:
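In this qHTS counter assay, fluorescence intensity after CellTiter-Fluor addition indicated viability of MDA-kb2 AR-luc cells given compounds and R1881 for 16 h at 37C.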

Test [4] can be described thus: qHTS assay to identify small molecule antagonists of the thyroid receptor (TR) signaling pathway - cell viability counter screen (AID 743064). Further: potency means the concentration at half of the fitted maximal effect; nearly all actives have a fitted effect of over 50% in size. Summed up:
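Plate GH3.TRE-Luc cells; incubate 4 h at 37 °C; add compound, then T3 to 1 nM final; incubate 23.5 h; add CellTiter-Fluor; incubate 30 min at 37 °C, 5% CO2; read fluorescence.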

Test [5] is described as follows: qHTS assay to identify small molecule antagonists of the thyroid receptor (TR) signaling pathway (AID 743065). Further: potency means the concentration at half of the fitted maximal effect; nearly all actives have a fitted effect of over 55% in size. The method, boiled down: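 GH3.TRE-Luc rat pituitary cells carrying two TR response elements driving luciferase were plated for 4 h, given compound plus 1 nM T3 (final), and incubated 23.5 h at 37 C. ONE-Glo luminescence measured reporter inhibition; CellTiter-Fluor fluorescence tracked cytotoxicity.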

Test [6] addresses Estrogen receptor (Homo sapiens) (UniProt P03372). The experiment in a line: qHTS assay to identify small molecule antagonists of the estrogen receptor alpha (ER-alpha) signaling pathway (AID 743069; active means well fitted curve in the direction sought with a large enough effect in the signal ratio in the repeat runs, not every such curve was filed as active; inconclusive means weak or mixed curves, or effect the other way; inactive means no such curve, though single readings can be large or run the other way; the % refers to the signal ratio; further: potency means the concentration at half of the fitted maximal effect). The method, boiled down: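 A 17beta-estradiol challenge was applied right after compound transfer to ER-alpha-UAS-bla HEK293 cells previously kept in charcoal-stripped serum. Plates stood 18 hr at 37C and 5% CO2; fluorescence was read following 2 hr FRET substrate loading at room temperature.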

Test [7] has the same target. The experiment in a line: qHTS assay to identify small molecule agonists of the estrogen receptor alpha (ER-alpha) signaling pathway (AID 743075; calls by dose curve;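 further: HEK293 GripTite cells with ER-alpha and UAS-driven beta-lactamase reporter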; further: potency means the concentration at half of the fitted maximal effect).
Test [8] in a line: qHTS assay to identify small molecule antagonists of the estrogen receptor alpha (ER-alpha) signaling pathway using the BG1 cell line - cell viability counter screen (AID 743081).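 Further: compound given together with 17beta-estradiol as the ER stimulus; nearly all actives have a fitted effect of over 45% in size.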 Further: potency means the concentration at half of the fitted maximal effect.
The next test has as its target Aromatase (Homo sapiens) (UniProt P11511). The experiment in a line: qHTS assay to identify aromatase inhibitors (AID 743083). Further: nearly all actives have a fitted effect of over 55% in size. Further: potency means the concentration at half of the fitted maximal effect.
The nature of test [9]: qHTS assay to identify aromatase inhibitors - cell viability counter screen (AID 743084).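 Further: cells stimulated with testosterone during compound exposure; nearly all actives have a fitted effect of over 55% in size.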 Further: potency means the concentration at half of the fitted maximal effect.
The test system of test [10] is thyroid hormone receptor (rat, GH3 cells). Put plainly: qHTS assay to identify small molecule agonists of the thyroid receptor (TR) signaling pathway (AID 743066; calls by dose curve).
The nature of test [11]: qHTS assay to identify small molecule antagonists of the estrogen receptor alpha (ER-alpha) signaling pathway using the BG1 cell line (AID 743080; calls by dose curve;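 further: BG1 cells stimulated with 17beta-estradiol alongside compound; nearly all actives have a fitted effect of over 25% in size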; further: potency means the concentration at half of the fitted maximal effect). Summed up: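 Luciferase inhibition measured with ONE-Glo after 30 min at RT in BG1Luc4E2 cells given test compounds and 17beta-estradiol for 21.5 h at 37 C; CellTiter-Fluor viability read in the same wells beforehand.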
A short description of test [12]: qHTS assay for identifying genotoxic compounds that show differential cytotoxicity against isogenic chicken DT40 cell lines with known DNA damage response pathways - Rad54/Ku70 mutant cell line (AID 743015). Further: nearly all actives have a fitted effect of over 60% in size. Further: potency means the concentration at half of the fitted maximal effect.
The nature of test [13]: qHTS assay to identify small molecule antagonists of the estrogen receptor alpha (ER-alpha) signaling pathway - cell viability counter screen (AID 743074; calls by dose curve;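 further: HEK293 cells carrying ER-alpha-UAS-bla reporter stimulated with 17beta-estradiol; nearly all actives have a fitted effect of over 45% in size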; further: potency means the concentration at half of the fitted maximal effect).
A short description of test [14]: qHTS assay for identifying genotoxic compounds that show differential cytotoxicity against isogenic chicken DT40 cell lines with known DNA damage response pathways - wild type cell line (AID 743012). Further: nearly all actives have a fitted effect of over 60% in size. Further: potency means the concentration at half of the fitted maximal effect. The method, boiled down:
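Viability by ATP luminescence (CellTiter-Glo, 30 min RT) after 40 h compound treatment at 37 C/5% CO2, using 300 parental DNA repair-proficient DT40 cells per well.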

For test [15], the target named is Estrogen receptor (Homo sapiens) (UniProt P03372). Put plainly: qHTS assay to identify small molecule agonists of the estrogen receptor alpha (ER-alpha) signaling pathway using the BG1 cell line (AID 743079). Further: nearly all actives have a fitted effect of over 20% in size. Further: potency means the concentration at half of the fitted maximal effect.
Test [16] concerns the target Androgen receptor (Homo sapiens) (UniProt P10275). Put plainly: qHTS assay to identify small molecule agonists of the androgen receptor (AR) signaling pathway using the MDA cell line (AID 743040; further: nearly all actives have a fitted effect of over 20% in size). Summed up:
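Cell-based luciferase reporter: MDA-kb2, MMTV promoter (AR + GR response elements). 16 h compound exposure at 37C; ONE-Glo, 30 min RT, luminescence.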

For test [17] the target is unchanged. The experiment in a line: qHTS assay to identify small molecule antagonists of the androgen receptor (AR) signaling pathway using the MDA cell line (AID 743042; further: nearly all actives have a fitted effect of over 55% in size; further: potency means the concentration at half of the fitted maximal effect). The method, boiled down: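 MDA-kb2 cells (human breast carcinoma, stably carrying an MMTV-luciferase reporter responsive to AR and GR) were plated at 3,000 cells/well and preincubated 5 hr at 37C, then given compound plus R1881 agonist for 16 h. ONE-Glo luminescence was read.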

Test [18] has the same target. The experiment in a line: qHTS assay to identify small molecule agonists of the androgen receptor (AR) signaling pathway (AID 743036; active means well fitted activation curve with a large enough effect in the signal ratio in the repeat runs, with a control signal flat, not every such curve was filed as active; inconclusive means weak or mixed curves, or effect the other way; inactive means no such curve, though single readings can be large or run the other way; the % refers to the signal ratio). Summed up: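 Reporter line: GeneBLAzer AR-UAS-bla-GripTite (HEK293). Steps: plate cells, 4 h rest, add compounds, 16 h at 37C, add LiveBLAzer B/G substrate, 2 h at RT, read fluorescence.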

Androgen receptor (Homo sapiens), sequence (P10275 whole entry, looked up): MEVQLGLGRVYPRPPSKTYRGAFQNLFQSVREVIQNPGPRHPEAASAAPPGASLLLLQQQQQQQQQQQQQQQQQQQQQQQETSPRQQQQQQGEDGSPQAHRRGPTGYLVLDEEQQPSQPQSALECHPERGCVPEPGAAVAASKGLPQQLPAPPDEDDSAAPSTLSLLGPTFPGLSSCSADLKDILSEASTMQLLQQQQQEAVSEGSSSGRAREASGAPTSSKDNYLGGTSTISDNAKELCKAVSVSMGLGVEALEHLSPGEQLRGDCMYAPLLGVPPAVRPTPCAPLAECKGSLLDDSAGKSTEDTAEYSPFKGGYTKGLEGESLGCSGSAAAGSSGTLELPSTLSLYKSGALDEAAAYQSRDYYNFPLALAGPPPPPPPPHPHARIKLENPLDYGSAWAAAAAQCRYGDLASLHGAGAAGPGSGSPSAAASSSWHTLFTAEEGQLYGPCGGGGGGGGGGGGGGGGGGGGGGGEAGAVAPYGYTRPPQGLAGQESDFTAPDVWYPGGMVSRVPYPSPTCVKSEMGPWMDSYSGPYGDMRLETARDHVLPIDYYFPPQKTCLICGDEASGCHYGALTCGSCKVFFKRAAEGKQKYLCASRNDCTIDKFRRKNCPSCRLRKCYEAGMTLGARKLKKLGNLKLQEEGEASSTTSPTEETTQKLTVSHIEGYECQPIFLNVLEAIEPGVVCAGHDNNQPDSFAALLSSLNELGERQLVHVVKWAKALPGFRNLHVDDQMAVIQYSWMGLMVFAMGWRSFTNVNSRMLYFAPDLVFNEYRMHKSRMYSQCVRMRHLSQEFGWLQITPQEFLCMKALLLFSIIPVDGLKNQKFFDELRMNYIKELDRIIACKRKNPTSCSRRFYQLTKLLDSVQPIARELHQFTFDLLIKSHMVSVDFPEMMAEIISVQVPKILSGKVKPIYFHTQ
Estrogen receptor (Homo sapiens), sequence (P03372 whole entry, looked up): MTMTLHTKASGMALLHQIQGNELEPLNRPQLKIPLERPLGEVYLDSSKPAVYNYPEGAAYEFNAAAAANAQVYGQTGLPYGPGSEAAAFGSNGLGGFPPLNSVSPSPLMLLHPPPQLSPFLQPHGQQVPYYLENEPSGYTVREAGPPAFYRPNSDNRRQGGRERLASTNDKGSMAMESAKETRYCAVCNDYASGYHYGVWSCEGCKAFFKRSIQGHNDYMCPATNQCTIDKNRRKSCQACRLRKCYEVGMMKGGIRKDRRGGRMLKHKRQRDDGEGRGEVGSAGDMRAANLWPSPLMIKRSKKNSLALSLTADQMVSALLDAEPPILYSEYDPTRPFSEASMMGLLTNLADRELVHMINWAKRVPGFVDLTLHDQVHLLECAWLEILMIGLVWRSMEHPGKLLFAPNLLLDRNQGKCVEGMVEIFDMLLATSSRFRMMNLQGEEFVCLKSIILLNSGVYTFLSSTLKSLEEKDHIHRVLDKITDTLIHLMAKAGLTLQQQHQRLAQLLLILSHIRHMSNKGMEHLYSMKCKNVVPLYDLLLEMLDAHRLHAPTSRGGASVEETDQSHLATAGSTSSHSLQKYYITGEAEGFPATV
Aromatase (Homo sapiens), sequence (P11511 whole entry, looked up): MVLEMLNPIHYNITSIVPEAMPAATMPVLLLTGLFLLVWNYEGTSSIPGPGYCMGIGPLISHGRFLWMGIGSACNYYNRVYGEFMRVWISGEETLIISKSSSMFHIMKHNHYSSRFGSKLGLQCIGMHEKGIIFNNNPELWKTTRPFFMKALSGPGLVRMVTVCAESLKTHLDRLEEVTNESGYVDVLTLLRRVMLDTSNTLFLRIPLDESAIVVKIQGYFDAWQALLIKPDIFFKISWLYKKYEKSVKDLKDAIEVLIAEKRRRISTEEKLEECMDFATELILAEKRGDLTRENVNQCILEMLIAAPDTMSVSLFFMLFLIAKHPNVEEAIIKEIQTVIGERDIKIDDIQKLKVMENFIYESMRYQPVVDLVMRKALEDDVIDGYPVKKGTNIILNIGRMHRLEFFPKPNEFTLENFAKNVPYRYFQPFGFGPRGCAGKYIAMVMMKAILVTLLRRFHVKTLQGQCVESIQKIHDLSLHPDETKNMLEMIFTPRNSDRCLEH

With `COC12CC[C@@]3(C[C@@H]1C(C)(O)C(C)(C)C)[C@H]1Cc4ccc(O)c5c4[C@@]3(CCN1CC1CC1)[C@H]2O5` (stereo not given in full), the Potency was 60.7 µM (active) in test [1]; 54.6 µM (active) in [2]; 60.7 µM (active) in test [3]; 21.5 µM (active) in [4]; 24.2 µM (active) in test [5]; 13.7 µM [inconclusive] (active) in [6]. Besides, the Potency in the test with Aromatase (Homo sapiens) is 19.2 µM (active); in test [9], 60.7 µM (active). In addition, the Potency result in [7] and in test [8] was “inactive” throughout.

For the compound `O=S(=O)(c1ccc(Cl)cc1)c1ccc(Cl)cc1`, the Potency in test [1] was 44.8 µM (active); in test [11] it was 24.6 µM (active). The Potency result in [3], in [7] and in test [8] was “inactive” each time. In addition, the compound was classed as inactive in test [10].

On to `ClC1=C(Cl)[C@]2(Cl)[C@@H]3[C@@H]4C[C@@H]([C@H]5O[C@@H]45)[C@@H]3[C@@]1(Cl)C2(Cl)Cl`, for which the Potency in test [1] is 14.5 µM (active); in test [12] it was 25.8 µM (active); in test [4] it was 40.9 µM (active); in test [5], 30.6 µM (active); with Aromatase (Homo sapiens), 34.4 µM (active). The Potency result in [6] and in [8] was “inactive” each time.

As for `[Hg+2].[I-].[I-]`, the Potency in test [1] was 1.22 µM (active); in [12] it was 0.77 µM (active); in test [2], 21.9 µM (active); in [3], 54.5 µM (active); in test [4] it was 1.54 µM (active); in test [5], 0.77 µM (active). Moreover, the Potency in test [13] was 43.6 µM (active); in test [7] it was 54.9 µM [inconclusive] (active); in [8] it was 68.6 µM (active); with Aromatase (Homo sapiens) it was 8.63 µM (active); in [9] it was 6.86 µM (active). Further, the call in test [10] was inactive.

As for `Cc1cc(SCc2sc(-c3ccc(C(F)(F)F)c(F)c3)nc2C)ccc1OCC(=O)O`, the Potency in test [14] is 54.5 µM (active); in [1], 34.4 µM (active); in test [12] it was 54.5 µM (active); in test [2], 38.9 µM (active); in test [5], 61.1 µM (active). Also, the outcome in test [10] was inactive. Also, the Potency entry in test [7], in [15], in [11] and in test [8] was “inactive” in each case.

On to `CC(=O)/C=C/c1ccc2c(c1)OCO2`, for which the Potency in test [1] is 68.9 µM (active); in [12], 61.4 µM (active); in test [17], 61.4 µM (active). The Potency entry in [2], in [16], in [3], in [13], in [7] and in [15] was “inactive” each time. For the same compound, the Potency result (in test [8]; in the test with Aromatase (Homo sapiens)) was “inactive” throughout. The call in test [10] was inactive.

For the compound `Oc1cc(Cl)c(Cl)c(Cl)c1`, the Potency entry in [14], in [1], in test [16], in test [3], in test [11] and in test [8] was “inactive” in each case. The Potency in test [2] was 32.9 µM (active); in test [7] it was 41.4 µM [activator] (active).

Take `O=C(Nc1ccc2[nH]ccc2c1)c1cc2cc(F)ccc2n1Cc1cccc(F)c1`: the Potency in test [14] is 19.3 µM (active); in [1] it was 27.3 µM (active); in [12], 17.2 µM (active); in test [2], 49 µM (active); in [4], 10.9 µM (active); in [5], 13.7 µM (active). In addition, the Potency result in [6], in test [13] and in [8] was “inactive” throughout.

In the case of `CC(C)C1CCC(Cc2ccc(Cl)cc2)C1(O)Cn1cncn1` (stereo not given), the Potency in test [1] was 13.5 µM (active); in [12], 8.55 µM (active); in test [2], 38.5 µM (active); in test [4], 60.5 µM (active); in test [5], 34 µM (active); in [11], 67.9 µM (active). For the same compound, the Potency with Aromatase (Homo sapiens) is 2.41 µM (active); in test [9] it was 24.1 µM (active). For the same compound, the Potency result in test [7] was “inactive”.

Turning to `CCCCCCCCc1ccc(O)cc1`, the Potency is 21.8 µM (active) in [14]; 25.2 µM (active) in [12]; 46.1 µM (active) in test [4]; 31.7 µM (active) in the test with Aromatase (Homo sapiens); 21.8 µM (active) in [9]. The Potency entry in test [18], in [16], in test [17] and in [8] was “inactive” throughout. In [10], the call was inactive.

Take `CCOCCOC(C)=O`: the Potency entry in [1], in [12], in test [2], in test [3], in test [6] and in [7] was “inactive” throughout. Further, the Potency result (in test [15]; in [11]; with Aromatase (Homo sapiens); in test [9]) was “inactive” in each case. The compound was classed as inactive in test [10].

In the case of `O=c1ssc(Cl)c1Cl`, the Potency in test [14] was 3.44 µM (active); in [1] it was 2.17 µM (active); in [2], 43.6 µM (active); in [4] it was 48.6 µM (active); in [5], 27.3 µM (active); with Aromatase (Homo sapiens) it was 15.4 µM (active). The Potency in test [9] is 17.2 µM (active). The Potency result in [3], in test [6], in test [13], in [15] and in test [11] was “inactive” each time. Further, the result in [10] was inactive.

Regarding `CN(C)S(=O)(=O)N(SC(F)(Cl)Cl)c1ccccc1`, the Potency is 0.154 µM (active) in [1]; 0.109 µM (active) in test [12]; 3.47 µM (active) in [2]; 24.3 µM (active) in test [3]; 1.22 µM (active) in test [4]; 1.22 µM (active) in test [5]. For the same compound, the Potency with Aromatase (Homo sapiens) is 3.44 µM (active); in test [9], 27.3 µM (active).

Turning to `Oc1ccc(C2(c3ccc(O)cc3)CCCCC2)cc1`, the Potency in test [1] was 65 µM (active); in test [12], 57.9 µM (active); in test [4], 57.9 µM (active); in [5] it was 36.5 µM (active); in test [6], 0.52 µM [inconclusive] (active); in test [7] it was 52.1 µM [inconclusive] (active). Further, the Potency in test [15] is 0.818 µM (active); with Aromatase (Homo sapiens) it was 51.6 µM (active); in [9], 25.9 µM (active). Besides, the call in [10] was inactive. The Potency result in test [8] was “inactive”.

With `CCCSP(=O)(OCC)SCCC`, the Potency in test [14] is 28.3 µM (active). Besides, the Potency result (in test [2]; in test [18]; in [16]; in [3]; in test [8]; in the test with Aromatase (Homo sapiens)) was “inactive” each time. For the same compound, in test [10], the compound was called inactive.

As to `O=C(CCl)C(Cl)Cl`, the Potency in test [14] is 5.5 µM (active); in test [1] it was 0.692 µM (active); in [12], 4.9 µM (active); in test [2], 6.22 µM (active); in test [4] it was 8.71 µM (active); in test [5], 12.3 µM (active). Further, the Potency is 39.3 µM (active) in test [13]; 13.9 µM [inconclusive] (active) in [7]; 24.6 µM (active) in test [15]; 8.71 µM (active) with Aromatase (Homo sapiens); 8.71 µM (active) in test [9].

For the compound `CCCCCCCCCCCCCCC(Br)C(=O)O` (stereo not given), the Potency in test [1] was 24.3 µM (active); in [4], 43.3 µM (active). The Potency entry (in [2]; in [3]; in test [13]; in [15]; in test [8]; with Aromatase (Homo sapiens)) was “inactive” in each case. The Potency entry in [9] is “inactive”. Also, the compound was called inactive in test [10].

As to `CCc1nn(C)c(C(=O)NCc2ccc(C(C)(C)C)cc2)c1Cl`, the Potency is 0.077 µM (active) in [14]; 0.0863 µM (active) in test [1]; 0.0545 µM (active) in [12]; 0.195 µM (active) in [2]; 0.0863 µM (active) in test [3]; 0.77 µM (active) in test [5]. Besides, the Potency was 0.0243 µM (active) in test [11], 30.6 µM (active) in test [8], 61.1 µM (active) with Aromatase (Homo sapiens) and 61.1 µM (active) in test [9].

The record behind these values is PubChem BioAssay (Tox21).
